Test results as given in the supplement of paper PMC7858590.
± gives the standard deviation of the averaged measurements. Over roughly 3,800 compounds, “cell shape (eccentricity) Z-score vs DMSO control” has its median near 1.1; the lowest 2% begin near -4.7. The entries come from a sample that favours the lowest values as a whole.

Each compound was assayed on human monocyte-derived macrophages (M0) (assay: cell shape (eccentricity) Z-score vs DMSO control; higher = more elongated, M2-like morphology). Conditions: 20 µM; 24 h; macrophage state: M0 (M-CSF).
Description: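 Primary human monocyte-derived macrophages (M-CSF differentiated, pooled from 4 donors, 5000 cells/well in 384-well plates) were treated with each compound at 20 uM for 24 h, then fixed and stained with phalloidin/DAPI and imaged on an Opera Phenix (6 fields, about 1000 cells/well). Cell eccentricity was measured with CellProfiler, and a Z-score (t-test) was computed against 4 DMSO control wells in the same row. Negative values mean round (M1-like) cells and positive values mean elongated (M2-like) cells; the paper's hit cutoffs are Z <= -4 (M1) and Z >= 6 (M2). Scale: negative = round, M1-like.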

SMILES | cell shape (Z-score)
CN([N+][O-])c1cc(O)ccc1O | -4.54
CCCN(CCC)C1CCc2c(OC)cccc2C1C (stereo not given) | 4.87
CC1=CC(=O)c2c(O)cccc2C1=O | -4.68
CN(C)C(=O)Oc1cc(OC(=O)N(C)C)cc(C(O)CNC(C)(C)C)c1 (stereo not given) | 2.11
Cc1c(C(=O)c2cccc3ccccc23)c2cccc3c2n1[C@H](CN1CCOCC1)CO3 | -5.15
CN1CCc2cc3c(cc2[C@H]1C1OC(=O)c2c1ccc1c2OCO1)OCO3 (stereo not given in full) | 0.327
O=C1c2ccccc2C(=O)c2ccccc21 | 1.99
CC1(C)C(=O)C=C[C@@]2(C)C1C[C@@H](O)[C@]1(C)C2CC[C@@]2(C)[C@H](c3ccoc3)OC(=O)[C@H]3O[C@]321 (stereo not given in full) | 1.86
COc1cc(Br)c(OC)c2c1C(CN)C2 (stereo not given) | -4.96
c1cncc(C2=NCCC2)c1 | 0.998
CC(N)Cn1ccc2cc(F)c(Cl)cc21 (stereo not given) | 0.211
C=C[C@H]1C[N@@]2CC[C@H]1C[C@H]2[C@H](O)c1ccnc2ccccc12 | 2.46
C=CCN1C[C@H](C)N([C@H](c2ccc(C(=O)N(CC)CC)cc2)c2cccc(O)c2)C[C@H]1C | 1.38
c1ccc(CCCN2CCN(CCOC(c3ccccc3)c3ccccc3)CC2)cc1 | 4.69
C=CCC1(C(C)CCC)C(=O)N=C(S)NC1=O (stereo not given) | 2.85
CC(C)NCC(O)c1ccc(N)c(C#N)c1 (stereo not given) | -0.285
CC(=O)O[C@@H](c1nc2ccccc2c(=O)n1[C@@H]1C[C@@]2(OC1=O)c1ccccc1N1C(=O)[C@H](C)N(O)[C@@H]12)C(C)C | 2.14
CC(C)(O)c1cc(O)c2c(c1)CCC1C(C)(C(=O)O)CCCC21C (stereo not given) | 0.93
CC(C)(C)c1cc(C=C(C#N)C#N)cc(C(C)(C)C)c1O | -0.65
C[C@H]1O[C@@H](O[C@H]2CC[C@]3(CO)C4CC[C@]5(C)[C@@H](C6=CC(=O)OC6)CC[C@]5(O)C4CC[C@H]3C2)[C@H](O)[C@H](O)[C@@H]1O (stereo not given in full) | 1.31
C[C@]12CCC3C(CC[C@]4(O)C[C@@H](O)CC[C@]34C=O)[C@@]1(O)CCC2C1=CC(=O)OC1 (stereo not given in full) | -3.05
COc1ccc2c3c([nH]c2c1)[C@H](CC(C)C)N1C(=O)[C@H](CCC(=O)OC(C)(C)C)NC(=O)[C@@H]1C3 | 9.45

SMILES | cell shape (Z-score)
COc1cc2c(c(OC)c1OC)-c1ccc(OC)c(=O)cc1C(NC(C)=O)CC2 (stereo not given) | 8.73
O=c1ccc2cc(O[C@@H]3O[C@H](CO)[C@@H](O)[C@H](O)[C@H]3O)c(O)cc2o1 | 2.48
CC(=Cc1csc(C)n1)[C@H]1C[C@@H]2O[C@]2(C)CCC[C@H](C)[C@H](O)[C@@H](C)C(=O)C(C)(C)[C@@H](O)CC(=O)O1 | 0.111
Cc1c(C(=O)c2cccc3ccccc23)c2cccc3c2n1[C@@H](CN1CCOCC1)CO3 | 3.85
c1ccc2c(c1)[I+]c1ccccc1-2 | -7.52
CCNC(=O)C1OC(n2cnc3c(N)ncnc32)C(O)C1O (stereo not given) | 4.21
CCOC(=O)c1ncn2c1CN(C)C(=O)c1cc(N=[N+]=[N-])ccc1-2 | 2.52
CC(C)(O)/C=C/C(=O)[C@](C)(O)C1[C@H](O)C[C@@]2(C)C3CC=C4C(CC(=O)C(=O)C4(C)C)[C@]3(C)C(=O)C[C@]12C (stereo not given in full) | -23.9
O=c1[nH]c2ccccc2n1CCCN1CCC(n2c(=O)[nH]c3cc(Cl)ccc32)CC1 | -1.03
O=c1[nH]c2ccccc2n1C1CCN(CCCC(c2ccc(F)cc2)c2ccc(F)cc2)CC1 | -6.33
Cc1ccc2c(c1)Cc1c(C(=O)NC3CCCCC3)nn(-c3ccc(Cl)cc3Cl)c1-2 | 2.43
CC12C(=O)OC(=O)C1(C)C1CCC2O1 (stereo not given) | -12.8
O=C1NCN(c2ccccc2)C12CCN(CCCOc1ccc(F)cc1)CC2 | 1.17
C[C@@]12C[C@@H](c3ccoc3)OC(=O)C1CC[C@]1(C)[C@H]2[C@H]2C=C[C@]1(O)C(=O)O2 (stereo not given in full) | -0.795
Fc1ccc(C(OCCN2CCN(CC=Cc3ccccc3)CC2)c2ccc(F)cc2)cc1 | -4.91
CC(C)(O)CCC(=O)[C@](C)(O)[C@H]1[C@H](O)C[C@@]2(C)[C@@H]3CC=C4C(C=C(O[C@@H]5O[C@H](CO)[C@@H](O)[C@H](O)[C@H]5O)C(=O)C4(C)C)[C@]3(C)C(=O)C[C@]12C (stereo not given in full) | 1.51
COc1cc([C@@H]2c3cc4c(cc3[C@H](OC(C)=O)[C@H]3COC(=O)[C@H]23)OCO4)cc(OC)c1OC | 9.18
Fc1ccc(C(OCCN2CCN(CCCc3ccccc3)CC2)c2ccc(F)cc2)cc1 | -0.302
CO[C@@H]1[C@H](O)[C@@H](O[C@@H]2C[C@H]3CC[C@@H]4C(CC[C@]5(C)[C@@H](C6=CC(=O)OC6)CC[C@]45O)[C@@]3(C)[C@H](O)C2)O[C@H](C)[C@@H]1O[C@@H]1O[C@H](CO)[C@@H](O)[C@H](O)[C@H]1O (stereo not given in full) | -2.59 ± 0.87
C(=C\c1ccccc1)/CN1CCN(CCOC(c2ccccc2)c2ccccc2)CC1 | -5.62
CC(=O)O[C@H]1C[C@@H](OC(C)=O)C(C)(C)C2C[C@@H](OC(C)=O)[C@]3(C)C(CC[C@@]4(C)[C@H](c5ccoc5)C(=O)[C@H]5O[C@]543)[C@]21C (stereo not given in full) | 0.275
CN1c2ccccc2C(NCCCCCCC(=O)O)c2ccc(Cl)cc2S1(=O)=O (stereo not given) | 0.787

SMILES | cell shape (Z-score)
CN1C[C@H](C(=O)N[C@]2(C)O[C@@]3(O)[C@@H]4CCCN4C(=O)[C@H](Cc4ccccc4)N3C2=O)C[C@@H]2c3cccc4[nH]cc(c34)C[C@H]21 | 3.57
O=C(Cc1ccc(Cl)c(Cl)c1)N1CCCCC1CN1CCCC1 (stereo not given) | -0.746
O=C1Nc2ccccc2C2(CCN(CCc3ccc(C(F)(F)F)cc3)CC2)O1 | -0.107
C=C1[C@@H](C)[C@H]2[C@H](Cc3ccccc3)NC(=O)[C@]23OC(=O)/C=C/[C@H](O)CCC[C@@H](C)C/C=C/[C@H]3[C@@H]1O | -24.4
C/C=C/c1ccc2c(c1)OCO2 | 2.7
Cc1c([N+](=O)[O-])oc2ccc3ccccc3c12 | -0.364
CC(C)c1c(CN(C)C(C)Cc2ccccc2)n(C)n(-c2ccccc2)c1=O (stereo not given) | 2.2
CC(C)[C@]12O[C@H]1[C@@H]1O[C@]13[C@]1(O[C@H]1CC1C4=C(CC[C@@]13C)C(=O)OC4)[C@@H]2O (stereo not given in full) | 8.48
Clc1ccc(C(OCCN2CCCCC2)c2ccccc2)cc1 (stereo not given) | 9.16
C(=Cc1ccccc1)CN1CCN(CCOC(c2ccccc2)c2ccccc2)CC1 | 1.98
CC(C)CC1C(=O)N2CCC[C@H]2C2(O)O[C@](NC(=O)C3C=C4c5cccc6[nH]c(Br)c(c56)C[C@H]4N(C)C3)(C(C)C)C(=O)N12 (stereo not given in full) | 4.71
O=C(N[C@H]1CN2CCC1CC2)c1ccc(Cl)cc1 | 1.37
CCCn1c(C)c(C(=O)c2cccc3ccccc23)c2ccccc21 | 1.57
CCCCC/C=C\C/C=C\C/C=C\C/C=C\CCCC(=O)NCc1ccc(O)c(OC)c1 | -0.144
N#CC(C#N)=Cc1cc(O)c(O)c([N+](=O)[O-])c1 | -0.026
COc1ccc2c(c1)[nH]c1c(C)nccc12 | -5.5
CC[C@@H](C(=O)[C@@H](C)[C@@H](O)[C@H](C)[C@@H]1O[C@@H]([C@@H](CC)C(=O)O)CC[C@@H]1C)[C@H]1OC2(C=C[C@@H](O)[C@]3(CC[C@@](C)(C4CC[C@](O)(CC)[C@H](C)O4)O3)O2)[C@H](C)C[C@@H]1C (stereo not given in full) | 1.16
CC(=O)O[C@@H]1C[C@@]2(C)[C@H](c3ccoc3)C[C@H]3O[C@]32[C@]2(C)C(=O)C(=O)C3C(C)(C)C(=O)C=C[C@]3(C)C12 (stereo not given in full) | -3.62
C[C@H]1O[C@@H](O[C@H]2CC[C@]3(CO)C4CC[C@]5(C)[C@@H](C6=CC(=O)OC6)CC[C@]5(O)[C@@H]4CC[C@H]3C2)[C@H](O)[C@H](O)[C@@H]1O[C@@H]1O[C@H](CO)[C@@H](O)[C@H](O)[C@H]1O (stereo not given in full) | -6
COc1ccc2c(c1O)-c1cc(O)cc3c1[C@@H](C2)N(C)CC3 | 0.611
CC(=O)O[C@@H]1CC2C(C)(C)C(=O)C=C[C@]2(C)C2CC[C@]3(C)C(=CC(=O)O[C@H]3c3ccoc3)[C@@]21C (stereo not given in full) | -6.06
